Measurements from PubChem BioAssay AID1490 (National Center for Advancing Translational Sciences (NCATS), 2009).
Out of some 310,000 compounds screened, about 11,000 (3.5%) were called active. About 4% were inconclusive and are not listed. Calls come from the whole dose curve; as a rule, active = well fitted inhibition curve with a large enough effect; inconclusive = small, poorly fitted or top-dose-only effect, or another doubt; inactive = no such curve, though single readings can be large or run the other way. Only a selection was taken, and actives are over-represented in it overall.

molecular target: 4'-phosphopantetheinyl transferase ffp (Bacillus subtilis) (UniProt Q9F4F7); test: qHTS Assay for Inhibitors of Bacillus subtilis Sfp phosphopantetheinyl transferase (PPTase); details: Biochemical Sfp PPTase activity;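 note: the enzyme is Sfp with the accession as filed and its product quenches rhodamine fluorescence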;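 for Largest response in the series, negative = inhibition: 0% = enzyme reaction without inhibitor and -100% = no enzyme wells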
How it was run: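 After 15 min at room temperature with compound, 15 nM Sfp received 5 uM rhodamine-CoA plus 12.5 uM BHQ-2-ybbR (50 mM Hepes pH 7.6, 10 mM MgCl2). Rate came from the fluorescence difference over 30 min, ex 525/em 598 nm.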
Potency is the fitted concentration of half-maximal effect.

Largest response in the series, negative = inhibition, inactive:
CCN(CC)C(=O)COc1coc(CN2CCN(Cc3ccccc3)CC2)cc1=O 12.6%
O=C(N/N=C/c1cc2c(cc1Br)OCO2)C1COc2ccccc2O1 (stereo not given) 0.904%
O=C(O)C1CCN(c2ccc([N+](=O)[O-])cc2[N+](=O)[O-])CC1 13.6%
CCOc1ccccc1CN1CCN(C2CCC2)CC1CCO (stereo not given) 17.6%
CC(C)(Oc1ccc(C2CC2(Cl)Cl)cc1)C(=O)O (stereo not given) 18%
CCCCOc1ccc(-c2ncc(C(=O)OCC)c(N)n2)cc1 3.34%
S=c1[nH]nc(COc2ccccc2)n1-c1ccccc1 21.2%
Cc1ccc(NC2CCCN(C(=O)CCc3cn[nH]c3)C2)cc1C (stereo not given) 7.06%
S=c1[nH]nc(-c2cccnc2)n1/N=C/C(Cl)=C\c1ccccc1 -12.9%
CCOc1ccc(N2C(=O)CC(N(O)c3ccccc3)C2=O)cc1 (stereo not given) -14.7%
CSc1ncccc1C(=O)NC1CCCCCC1 8.17%
Cc1noc(C)c1/C=N/Nc1ccc2ccccc2n1 25.3%
Cc1cccc(C(=O)NNC(=O)c2cccc([N+](=O)[O-])c2)c1 12.7%
O=C(Nc1sc2c(c1-c1nc3ccccc3[nH]1)CCCC2)C1CC1 11.4%
Cc1cccc(OCc2ccc(C(=O)Nc3ccc(F)cc3)cc2)c1 10.4%
CC1(C)SC2c3ccccc3C(=O)N2[C@@H]1C(=O)NCc1ccco1 (stereo not given in full) -10.3%
CCc1[nH]nc(C(=O)N2CCCC(CO)(Cc3ccc(F)cc3F)C2)c1C (stereo not given) 4.7%
COc1ccc(C2/C(=C(/O)c3ccc(OC(C)C)cc3)C(=O)C(=O)N2CCCN2CCOCC2)cc1 (stereo not given) -22.3%
COc1cc(COCC(O)CN2CCN(Cc3ccc4c(c3)OCO4)CC2)cc(OC)c1OC (stereo not given) 8.76%
Cn1ncc2c(N3CCCCC3)nc(NCCCO)nc21 14.5%
Cc1ccc(C(=O)Nc2sc(Cc3ccc4c(c3)OCO4)c(C)c2C(N)=O)cc1 -3.41%
O=C(CNC(=O)C(c1ccccc1)c1ccccc1)N/N=C\c1ccc2c(c1)OCO2 -10.2%
Cc1cccc(C)c1NC(=O)CSc1nc2c([nH]1)c(=O)n(C)c(=O)n2C -3.14%
COc1cc(C)cc(CN2CCC(Cc3ccccc3)CC2)c1O 15.6%
COc1cccc(OCc2cc(C(=O)N3CCN(C(=O)c4ccco4)CC3)no2)c1 10.6%
O=S(=O)(c1ccccc1)c1nc(-c2ccccc2)oc1NCCCN1CCOCC1 11.1%
CCOc1ccc(N/C(N)=N/c2nc(C)c(C)c(=O)[nH]2)cc1 12.8%
NC(=O)c1oc2ccccc2c1NC(=O)Cc1ccccc1 0.75%
COc1cc(CN2CC(C)CC(C)C2)cc([N+](=O)[O-])c1O (stereo not given) -8.11%
CC(C)(C)c1ccc(NC(=O)NCc2ccco2)cc1 8.16%
CNC(=O)c1sc(NCc2ccccc2OC)nc1C -19.7%
CC(C)C[C@@H](CC(=O)N[C@@H](CCC(=O)O)CC(=O)O)NC(=O)[C@@H]1CCCC[C@H]1NC(=O)C[C@@H](NC(=O)C[C@H](Cc1c[nH]c2ccccc12)NC(=O)[C@@H]1CCCC[C@H]1N)C(C)C -18.7%
CCOC(OCC)OCC -10.1%
COc1ccc(Cl)cc1S(=O)(=O)N1CCN(CC(=O)C(C)(C)C)CC1 7.95%
Cc1ccc(/C=C2\SC(=S)N(CCC(=O)Nc3ccc(O)cc3)C2=O)cc1 15.8%
CCn1c(SCc2cccc(C(=O)O)c2)nnc1-c1ccc(Cl)cc1 1.11%
Cc1nc2cnc(N3CCNCC3)nc2n(CCc2ccccc2)c1=O -8.2%
CN(C)c1ccc(-c2nnc(-c3cccnc3)o2)cc1 7.75%
Cc1ccc(C(=O)NCCN2CCOCC2)cc1C 11.9%
CC1(C(=O)NNC(=S)NCC2CCCO2)CC1(Cl)Cl (stereo not given) 17.2%
CCOC(=O)N1CCN(C(=O)C(=O)Nc2sc3c(c2C#N)CC(C)(C)OC3)CC1 -14.6%
Cc1cccc(C)c1NC(=O)COC(=O)c1ccccc1O -13%
CC(=O)Nc1ccc(NC(=O)CC2CCCC2)cc1 1.03%
CN(C)/C=C1/C(=O)Nc2ccccc21 -6.73%
Cc1cc(=O)[nH]c(Nc2cccc(Br)c2)n1 -3.95%
O=C(Cn1nc([N+](=O)[O-])nc1Br)NC1CCCCC1 16.4%
COc1cccc(CNC(=O)C2CCCN(c3ncnc4c3nc3n4CCCCC3)C2)c1 (stereo not given) 3.29%
Cc1cccc(OP(=O)(Nc2c(C)n(C)n(-c3ccccc3)c2=O)Oc2cccc(C)c2)c1 2%
Oc1ccccc1CN1CCN(C(c2ccccc2)c2ccccc2)CC1 -13.4%
CSc1nccc(NC(=O)c2ccc(C(C)(C)C)cc2)n1 -8.43%
COc1ccc(-c2csc(Cc3nc(O)cs3)n2)cc1 -23.9%
CCn1c(CNC(=O)c2cc(OC)c(OC)c(OC)c2)cc2cc(C)ccc21 -13.9%
c1nnc2c3c4c(sc3ncn12)CCC4 -1.58%
COc1ccc(NC(=O)c2cc(-c3cc(OC)c(OC)c(OC)c3)nc3ccccc23)c(OC)c1 1.5%
CCCCn1c(N)c(N(CCOC)C(=O)c2oc3ccc(OC)cc3c2C)c(=O)[nH]c1=O 15.3%
COC1=C/C(=C/c2c(N)n3nc(CC(=O)N4CCOCC4)sc3nc2=O)C=CC1=O -2.99%
CCOC(=O)C1(CCOc2ccccc2)CCN(Cc2ccc(C#CCCO)cc2)CC1 10.5%
O=Cc1c(N2CCN(c3cccc(Cl)c3)CC2)nc2ccccn2c1=O -4.2%
COc1cccc([C@@H]2Oc3ccc(Br)cc3C(=O)[C@H]2OC(=O)NCCc2ccc(OC)c(OC)c2)c1 -29.3%
NC(=O)c1c(NC(=O)CSc2nc(N)cc(=O)[nH]2)sc2c1CCCC2 -28%
CN(CCNC(=O)c1cc2c(-c3ccccc3F)nn(C)c2s1)C1CCCCC1 5.98%
CCOc1ccc2nc(NCCNC(=O)C(C)(C)C)c(C)cc2c1 17.3%
CCOC(=O)C1(Cc2ccccc2C)CCCN(S(C)(=O)=O)C1 (stereo not given) -1.45%
COc1ccc(C2/C(=C(/O)c3ccc4c(c3)CC(C)O4)C(=O)C(=O)N2Cc2ccncc2)cc1 (stereo not given) -0.196%
COc1ccccc1NC(=O)C(C)OC(=O)CC1CCCC1 (stereo not given) 16.2%
O=C(NCCc1cccc(F)c1)C1CCCN(c2nc3ccccc3s2)C1 (stereo not given) -6.45%
COC(=O)C1CCN(C(=O)c2ccc3oc(Cc4ccc(Cl)cc4)nc3c2)CC1 16.5%
Cc1ccc(CN2CCN(Cc3cn(C)nc3-c3ccccc3)CC2CCO)o1 (stereo not given) 8.78%
COc1cc(C=O)c(Br)cc1OCC(=O)NCc1ccccc1 11.5%
Cc1csc(NC(=O)c2ccc(-c3ccc(Cl)cc3Cl)o2)n1 1.33%
COc1ccc(C(=O)NC2CCN(C(=O)Nc3ccc(F)cc3)CC2)cc1 -6.23%
O=C(O)c1ccc2c(c1)C(=O)N(NC(=O)c1ccc(O)cc1)C2=O 1.07%
CCN(CC(=O)Nc1ccc(Cl)c(S(=O)(=O)N(C)C)c1)Cc1nc2ccccc2c(=O)[nH]1 -31.5%
C=CCn1c(SCC(=O)Nc2nc3ccccc3s2)nnc1-c1ccccc1O -3.27%
COc1ccc(C(=O)OCC(=O)Nc2cccc(C(C)=O)c2)cc1OC 11.4%

Potency, active:
Cc1cc2nc3c(=O)n(Cc4ccccc4)c(=O)[nH]c3nc2cc1N 20 µM
CCOc1ccc2nc(N(CCN(C)C)C(=O)c3ccc4ccccc4c3)sc2c1 79.4 µM
COc1ccc(Cc2nc(-c3ccccn3)no2)cc1OC 79.4 µM
Cc1ccc(-c2ccc(/C=N/NC(=O)CN3CCOCC3)o2)cc1[N+](=O)[O-] 50.1 µM
CCCOc1ccc(/C(O)=C2/C(=O)C(=O)N(CCN(C)C)C2c2ccc(OC)c(OC)c2)cc1 (stereo not given) 79.4 µM
Cc1csc(NC(=O)NC2(C(F)(F)F)Oc3ccccc3O2)n1 8.91 µM
N#C/C(=C/c1ccc(N2CCOCC2)o1)C(=O)N1CCOCC1 56.2 µM
O=C1C=C(c2ccc(Cl)cc2)C(=O)N1Nc1ccccc1 10 µM
Cn1c(SCc2nc3ccccc3s2)nnc1-c1ccc2c(c1)OCO2 14.1 µM
O=C(c1cccnc1)N(c1cc2sc(=O)oc2c2ccccc12)S(=O)(=O)c1ccccc1 3.98 µM
O=C(Oc1ccc(C(=S)N2CCOCC2)cc1)c1ccc(F)cc1 50.1 µM
NCCCC[C@@H]1NC(=O)[C@H](CCC(=O)O)NC(=O)c2cc([N+](=O)[O-])cc(I)c2NCC[C@@H](C(N)=O)NC1=O 31.6 µM
Nn1c(SCC(=O)Nc2nccs2)nncc1=O 22.4 µM
Cn1c(SCC(=O)c2cccs2)nnc1-c1ccco1 22.4 µM
Cc1ccc(NN=Nc2nc3c([nH]2)c(=O)n(C)c(=O)n3C)cc1 25.1 µM
Cn1c(CC(=O)Nc2ccccc2)nnc1SCC(=O)c1ccccc1 35.5 µM
N#Cc1ccsc1NC(=O)CN1CCCCC1 89.1 µM
CCCOc1ccc(Cn2c(O)cc(=O)[nH]c2=O)cc1 44.7 µM
COC(=O)/C(=C\Nc1ccccc1)NC(=O)c1ccc(Cl)cc1Cl 79.4 µM
CSc1nnc(SCc2nc3sc(C(=O)O)c(C)c3c(=O)[nH]2)s1 12.6 µM
